# From PubChem BioAssay (EPA / NIEHS)
# Where “and” joins values, the source holds several entries; their conditions need not be identical. Identical values can stand only once. Inconclusive results are not listed. Calls of active or inactive are those of the source. How the source made its calls, unless noted: active means hit-call score of the fitted dose curve at least 0.9, where 1 is the maximum; inconclusive means response in the unintended direction; inactive means score below 0.9.
# What was measured:
# [1] = read-out: sulfotransferase (SULT2A), SULT2A1 (gene 6822); experiment: CLD_SULT2A_6hr: CellzDirect (CLD) Gene Expression Assay for sulfotransferase (SULT2A) at 6 hours (AID 2283669);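 further: hits raise transcript level above the DMSO vehicle baseline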
# How it was run: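 Primary human hepatocytes from two donor preparations were dosed daily with chemicals or 0.2% DMSO and harvested at 6 h. Transcript induction read by qNPA chemiluminescence, fitted for gain of signal relative to DMSO; morphology-based cytotoxicity annotated.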
# [2] = read-out: xenobiotic metabolism (CYP1A1), CYP1A1 (gene 1543); experiment: CLD_CYP1A1_24hr: CellzDirect (CLD) Gene Expression Assay for xenobiotic metabolism (CYP1A1) at 24 hours (AID 2283673);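 further: CYP1A1 mRNA level by quantitative nuclease protection with chemiluminescence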
# How it was run: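 Primary human hepatocytes dosed daily with fresh solutions in 0.2% DMSO vehicle. mRNA measured at 24 h by quantitative nuclease protection assay with chemiluminescence; gain-of-signal fit versus DMSO, with morphology-based cytotoxicity flags.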
# [3] = CLD_ACTIN_6hr: CellzDirect (CLD) Gene Expression Assay for Baseline Control (Actin) at 6 hours (AID 2283676);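 further: active means increased actin mRNA relative to DMSO vehicle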
# How it was run: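 Primary human hepatocytes dosed with fresh chemical solutions (vehicle 0.2% DMSO), harvested at 6 h. Actin mRNA quantified by quantitative nuclease protection assay with chemiluminescent read-out, as background control relative to DMSO.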
# [4] = read-out: Cytochrome P450 2B6 (Homo sapiens) (UniProt P20813); experiment: CLD_CYP2B6_6hr: CellzDirect (CLD) Gene Expression Assay for xenobiotic metabolism (CYP2B6) at 6 hours (AID 2283677);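 further: actives raise CYP2B6 transcript above DMSO baseline so AC50 marks an inducer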
# How it was run: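 Primary human hepatocytes dosed with chemicals at multiple concentrations, vehicle 0.2% DMSO; CYP2B6 mRNA induction measured 6 h after dosing by quantitative nuclease protection assay with chemiluminescence, gain of signal fitted relative to DMSO.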
# [5] = CCTE_Padilla_ZF_144hpf_TERATOSCORE: (Legacy) CCTE's 144 Hour Post-fertilization zebrafish Assay Teratoscore, Padilla Lab (AID 2283679; active means hit-call score of the fitted dose curve at least 0.9, where 1 is the maximum; inactive means score below 0.9;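 on AC50: zebrafish embryos with chorions exposed by immersion from 6-8 hpf to 5 dpf with daily renewal; teratogenicity score from eye scoring of death hatching and malformations at 144 hpf; higher score means more developmental defects relative to DMSO baseline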)
# How it was run: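 Larvae scored by eye at 144 hpf for death, hatching and malformations after a day in clean Hanks'. Before that, daily-renewed exposure at 80 uM (0.4% DMSO, 26C) from roughly 6-8 hpf through 5 dpf, 4 embryos per chemical.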
# [6] = read-out: Glyceraldehyde-3-phosphate dehydrogenase (Homo sapiens) (UniProt P04406); experiment: CLD_GAPDH_6hr: CellzDirect (CLD) Gene Expression Assay for Baseline Control (Glyceraldehyde 3-phosphate dehydrogenase) at 6 hours (AID 2283681);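 further: active means increased signal relative to DMSO vehicle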
# How it was run: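 Primary human hepatocytes from two donor preparations, dosed at multiple concentrations with 0.2% DMSO vehicle; GAPDH mRNA measured 6 h after dosing by chemiluminescent quantitative nuclease protection assay (qNPA) on denatured lysates. Serves as background control; cytotoxicity annotated by morphology.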
# [7] = read-out: ABC Transporter (ABCB1), ABCB1 (gene 5243); experiment: CLD_ABCB1_24hr: CellzDirect (CLD) Gene Expression Assay for ABC Transporter (ABCB1) at 24 hours (AID 2283684)
# How it was run: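 Primary human hepatocytes, two donor preparations, dosed daily with fresh solutions; vehicle 0.2% DMSO; harvested at 24 h. ABCB1 mRNA measured by quantitative nuclease protection assay (chemiluminescence); morphology-based cytotoxicity annotated.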
# [8] = read-out: Cytochrome P450 2C9 (Homo sapiens) (UniProt P11712); experiment: CLD_CYP2C9_24hr: CellzDirect (CLD) Gene Expression Assay for xenobiotic metabolism (CYP2C9) at 24 hours (AID 2283688)
# How it was run: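 Primary human hepatocytes from two donor preparations, dosed daily for two days at multiple concentrations; vehicle 0.2% DMSO. CYP2C9 mRNA induction at 24 h measured by qNPA chemiluminescence relative to DMSO; cytotoxicity annotated from morphology.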
# [9] = read-out: HMG-CoA synthase (HMGCS2), HMGCS2 (gene 3158); experiment: CLD_HMGCS2_24hr: CellzDirect (CLD) Gene Expression Assay for HMG-CoA synthase (HMGCS2) at 24 hours (AID 2283691)
# How it was run: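 Primary human hepatocytes from two donor preparations, dosed daily with fresh solutions; vehicle 0.2% DMSO, 24 h harvest. HMGCS2 mRNA quantified by qNPA with S1 nuclease digestion and chemiluminescence; gain fitted versus DMSO, cytotoxicity annotated by morphology.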
# [10] = read-out: sulfotransferase (SULT2A), SULT2A1 (gene 6822); experiment: CLD_SULT2A_24hr: CellzDirect (CLD) Gene Expression Assay for sulfotransferase (SULT2A) at 24 hours (AID 2283694)
# How it was run: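 Primary human hepatocytes from two donor preparations were dosed daily with fresh solutions, vehicle 0.2% DMSO. At 24 h, lysates went to quantitative nuclease protection (qNPA) with S1 digestion and chemiluminescent readout. Cytotoxicity was annotated from phase-contrast morphology.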
# [11] = read-out: ABC Transporter (ABCB11), ABCB11 (gene 8647); experiment: CLD_ABCB11_48hr: CellzDirect (CLD) Gene Expression Assay for ABC Transporter (ABCB11) at 48 hours (AID 2283697)
# How it was run: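 Primary human hepatocytes from two donor preparations dosed daily for two days at multiple concentrations; 0.2% DMSO vehicle. ABCB11 mRNA at 48 h by quantitative nuclease protection assay, chemiluminescence; fitted for induction versus DMSO.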
# [12] = Tanguay_ZF_120hpf_TR_legacy: (Legacy) Oregon State University Tanguay Lab 120 Hour Post-fertilization zebrafish Assay for Touch Response (AID 2283667)
# How it was run: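 Tropical 5D wild-type zebrafish embryos statically exposed to 120 hpf at 28°C, sealed and dark-covered, 0.64% DMSO final; touch response scored as present/absent by brightfield microscopy at 120 hpf. Trimethyltin chloride 5 uM positive control; dead embryos not scored.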
# [13] = read-out: glucuronosyltransferase (UGT1A1), UGT1A1 (gene 54658); experiment: CLD_UGT1A1_6hr: CellzDirect (CLD) Gene Expression Assay for glucuronosyltransferase (UGT1A1) at 6 hours (AID 2283672)
# How it was run: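 Primary human hepatocytes from two donor preparations, dosed with fresh solutions in 0.2% DMSO, harvested at 6 h. UGT1A1 mRNA measured by qNPA chemiluminescence; induction fitted upward versus DMSO.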
# [14] = read-out: ABC Transporter (ABCB11), ABCB11 (gene 8647); experiment: CLD_ABCB11_6hr: CellzDirect (CLD) Gene Expression Assay for ABC Transporter (ABCB11) at 6 hours (AID 2283675);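 further: hits raise ABCB11 mRNA level so AC50 marks induction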
# How it was run: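 Human primary hepatocytes (two donor preparations) given fresh chemical daily at multiple concentrations, vehicle 0.2% DMSO. ABCB11 mRNA induction measured 6 h after dosing by qNPA chemiluminescence versus DMSO; cytotoxicity annotated from morphology.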
# [15] = read-out: xenobiotic metabolism (CYP1A2), CYP1A2 (gene 1544); experiment: CLD_CYP1A2_24hr: CellzDirect (CLD) Gene Expression Assay for xenobiotic metabolism (CYP1A2) at 24 hours (AID 2283683)
# How it was run: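 Primary human hepatocytes from two donor preparations dosed daily with multiple concentrations of chemical, 0.2% DMSO vehicle. CYP1A2 mRNA at 24 h quantified by qNPA chemiluminescence; gain of signal analyzed relative to DMSO. Cytotoxicity flagged by phase-contrast morphology.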
# [16] = read-out: Cytochrome P450 3A4 (Homo sapiens) (UniProt P08684); experiment: CLD_CYP3A4_24hr: CellzDirect (CLD) Gene Expression Assay for xenobiotic metabolism (CYP3A4) at 24 hours (AID 2283689)
# How it was run: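 Primary human hepatocytes from two donors dosed daily with fresh compound for two days, 0.2% DMSO vehicle. CYP3A4 mRNA at 24 hr by qNPA chemiluminescence; gain-of-signal fit versus DMSO, cytotoxicity flagged by morphology.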
# [17] = read-out: Cytochrome P450 2C19 (Homo sapiens) (UniProt P33261); experiment: CLD_CYP2C19_6hr: CellzDirect (CLD) Gene Expression Assay for xenobiotic metabolism (CYP2C19) at 6 hours (AID 2283678)
# How it was run: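 Primary human hepatocytes from two donor preparations were dosed daily, with 0.2% DMSO as vehicle, and harvested 6 h after dosing. CYP2C19 mRNA induction was measured by qNPA chemiluminescence and fitted as gain of signal against DMSO.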
# [18] = read-out: glucuronosyltransferase (UGT1A1), UGT1A1 (gene 54658); experiment: CLD_UGT1A1_24hr: CellzDirect (CLD) Gene Expression Assay for glucuronosyltransferase (UGT1A1) at 24 hours (AID 2283696)
# How it was run: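 Primary human hepatocytes from two donor preparations were dosed (0.2% DMSO vehicle) and harvested at 24 h; UGT1A1 mRNA induction was quantified by chemiluminescent qNPA, fitted as gain relative to DMSO.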
# Cytochrome P450 3A4 (Homo sapiens), sequence (P08684 whole entry, looked up): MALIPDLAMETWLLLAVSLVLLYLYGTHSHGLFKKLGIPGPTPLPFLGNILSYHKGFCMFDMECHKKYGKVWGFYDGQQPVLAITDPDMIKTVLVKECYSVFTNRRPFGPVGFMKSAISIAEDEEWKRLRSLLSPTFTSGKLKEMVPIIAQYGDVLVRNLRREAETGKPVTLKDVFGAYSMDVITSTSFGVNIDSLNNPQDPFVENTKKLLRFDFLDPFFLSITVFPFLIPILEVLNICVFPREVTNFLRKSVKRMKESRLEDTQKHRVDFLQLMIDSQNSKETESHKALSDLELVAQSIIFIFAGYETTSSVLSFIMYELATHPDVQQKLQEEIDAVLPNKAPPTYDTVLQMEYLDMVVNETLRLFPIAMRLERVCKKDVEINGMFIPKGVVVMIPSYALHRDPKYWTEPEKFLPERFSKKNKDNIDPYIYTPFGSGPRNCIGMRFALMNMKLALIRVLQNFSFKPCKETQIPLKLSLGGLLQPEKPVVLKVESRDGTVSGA
# Cytochrome P450 2C19 (Homo sapiens), sequence (P33261 whole entry, looked up): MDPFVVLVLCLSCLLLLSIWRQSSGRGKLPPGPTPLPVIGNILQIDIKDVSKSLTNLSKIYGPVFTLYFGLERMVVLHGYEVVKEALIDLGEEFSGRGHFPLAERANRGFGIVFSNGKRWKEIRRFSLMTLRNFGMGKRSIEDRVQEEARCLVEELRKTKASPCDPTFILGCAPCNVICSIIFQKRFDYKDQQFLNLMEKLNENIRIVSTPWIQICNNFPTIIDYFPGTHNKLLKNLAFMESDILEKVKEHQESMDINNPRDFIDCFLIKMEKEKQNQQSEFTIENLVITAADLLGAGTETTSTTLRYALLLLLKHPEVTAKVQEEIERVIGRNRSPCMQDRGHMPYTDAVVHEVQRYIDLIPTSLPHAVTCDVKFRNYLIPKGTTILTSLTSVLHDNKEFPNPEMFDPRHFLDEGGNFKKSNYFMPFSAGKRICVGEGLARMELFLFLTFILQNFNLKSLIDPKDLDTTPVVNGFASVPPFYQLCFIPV
# Glyceraldehyde-3-phosphate dehydrogenase (Homo sapiens), sequence (P04406 whole entry, looked up): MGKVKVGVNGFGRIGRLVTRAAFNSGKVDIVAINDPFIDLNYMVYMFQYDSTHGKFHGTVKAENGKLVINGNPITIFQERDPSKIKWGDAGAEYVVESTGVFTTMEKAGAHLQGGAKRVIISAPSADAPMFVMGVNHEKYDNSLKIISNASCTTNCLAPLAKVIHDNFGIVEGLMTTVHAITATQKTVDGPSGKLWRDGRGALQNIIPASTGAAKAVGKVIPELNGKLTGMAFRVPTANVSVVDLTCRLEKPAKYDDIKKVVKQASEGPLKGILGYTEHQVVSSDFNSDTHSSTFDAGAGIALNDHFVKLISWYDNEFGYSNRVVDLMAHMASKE
smiles,measurement,setting,value
COc1cc(OC)nc(NC(=O)NS(=O)(=O)c2cc(NC=O)ccc2C(=O)N(C)C)n1,outcome,[1],inactive
same,outcome,[2],inactive
same,outcome,[3],inactive
same,outcome,[4],inactive
same,outcome,[5],inactive
same,outcome,[6],inactive
same,outcome,[7],inactive
same,outcome,[8],inactive
same,outcome,[9],inactive
same,outcome,[10],inactive
same,outcome,[11],inactive
O=[N+]([O-])c1c(Cl)c(Cl)c(Cl)c(Cl)c1Cl,outcome,[12],inactive
same,outcome,[13],inactive
same,AC50,[2],20 µM (active)
same,outcome,[14],inactive
same,AC50,[4],20 µM (active)
same,AC50,[5],31.1 µM (active)
same,outcome,[6],inactive
same,outcome,[15],inactive
same,outcome,[7],inactive
same,outcome,[8],inactive
same,outcome,[16],inactive
CNC(=O)CSP(=S)(OC)OC,outcome,[12],inactive
same,outcome,[13],inactive
same,outcome,[2],inactive
same,outcome,[14],inactive
same,outcome,[3],inactive
same,AC50,[4],3.11 µM (active)
same,outcome,[17],inactive
same,outcome,[5],inactive
same,outcome,[6],inactive
same,outcome,[7],inactive
same,outcome,[9],inactive
same,outcome,[10],inactive
Oc1ccc(Cl)cc1Cc1ccccc1,outcome,[12],inactive
same,outcome,[13],inactive
same,outcome,[3],inactive
same,outcome,[17],inactive
same,AC50,[5],5.12 µM (active) and 9.81 µM (active) and 9.21 µM (active)
same,outcome,[6],inactive
same,outcome,[8],inactive
same,outcome,[16],inactive
same,outcome,[9],inactive
same,outcome,[11],inactive
COC(=O)c1ccccc1S(=O)(=O)NC(=O)N(C)c1nc(C)nc(OC)n1,outcome,[1],inactive
same,outcome,[13],inactive
same,outcome,[2],inactive
same,outcome,[14],inactive
same,outcome,[4],inactive
same,outcome,[17],inactive
same,outcome,[5],inactive
same,outcome,[6],inactive
same,outcome,[7],inactive
same,outcome,[8],inactive
same,outcome,[16],inactive
same,outcome,[10],inactive
same,outcome,[11],inactive
COP(=S)(OC)Oc1ccc(SC)c(C)c1,outcome,[1],inactive
same,outcome,[13],inactive
same,AC50,[2],20 µM (active)
same,AC50,[4],4.74 µM (active)
same,AC50,[5],16.1 µM (active)
same,AC50,[15],9.72 µM (active)
same,outcome,[16],inactive
OCCOc1ccccc1,outcome,[2],inactive
same,outcome,[14],inactive
same,outcome,[3],inactive
same,outcome,[4],inactive
same,outcome,[17],inactive
same,outcome,[5],inactive
same,outcome,[6],inactive
same,outcome,[7],inactive
same,outcome,[8],inactive
same,outcome,[16],inactive
same,outcome,[9],inactive
Oc1cc(Cl)ccc1Oc1ccc(Cl)cc1Cl,outcome,[12],inactive
same,outcome,[2],inactive
same,outcome,[14],inactive
same,outcome,[4],inactive
same,AC50,[5],1.48 µM (active) and 4.99 µM (active) and 1.9 µM (active)
same,outcome,[6],inactive
same,outcome,[7],inactive
same,outcome,[9],inactive
same,outcome,[10],inactive
same,outcome,[18],inactive
same,outcome,[11],inactive
COC(=O)c1ccccc1S(=O)(=O)NC(=O)Nc1nc(C)nc(OC)n1,outcome,[2],inactive
same,outcome,[14],inactive
same,outcome,[3],inactive
same,outcome,[4],inactive
same,outcome,[17],inactive
same,outcome,[5],inactive
same,outcome,[6],inactive
same,outcome,[7],inactive
same,outcome,[16],inactive
same,outcome,[9],inactive
same,outcome,[10],inactive
CCC(C)(C)C(=O)OC1=C(c2ccc(Cl)cc2Cl)C(=O)OC12CCCCC2,outcome,[12],inactive
same,outcome,[13],inactive
same,outcome,[2],inactive
same,outcome,[14],inactive
same,outcome,[3],inactive
same,outcome,[4],inactive
same,outcome,[17],inactive
same,AC50,[5],1.89 µM (active)
same,outcome,[6],inactive
same,outcome,[7],inactive
same,outcome,[8],inactive
same,AC50,[16],0.0493 µM (active)
CC(C)OC(=O)Nc1cccc(Cl)c1,outcome,[12],inactive
same,outcome,[13],inactive
same,AC50,[2],5.63 µM (active)
same,outcome,[3],inactive
same,AC50,[4],6.86 µM (active)
same,AC50,[5],72.3 µM (active)
same,outcome,[7],inactive
same,outcome,[8],inactive
same,AC50,[16],16 µM (active)
same,outcome,[10],inactive
same,AC50,[18],20 µM (active)
O=C(O)COc1ccc(Cl)cc1Cl,outcome,[12],inactive
same,outcome,[13],inactive
same,outcome,[2],inactive
same,outcome,[3],inactive
same,AC50,[4],0.0448 µM (active)
same,outcome,[17],inactive
same,outcome,[5],inactive
same,outcome,[6],inactive
same,outcome,[7],inactive
same,AC50,[9],0.0225 µM (active)
CC1(C)C(C=C(Cl)Cl)C1C(=O)OC(C#N)c1ccc(F)c(Oc2ccccc2)c1 (configuration not stated),outcome,[1],inactive
same,outcome,[13],inactive
same,outcome,[2],inactive
same,outcome,[14],inactive
same,outcome,[17],inactive
same,AC50,[5],0.345 µM (active)
same,outcome,[6],inactive
same,outcome,[7],inactive
same,outcome,[8],inactive
same,outcome,[16],inactive
C#CCN1C(=O)COc2cc(F)c(N3C(=O)C4=C(CCCC4)C3=O)cc21,outcome,[12],inactive
same,outcome,[3],inactive
same,AC50,[4],0.301 µM (active)
same,outcome,[17],inactive
same,AC50,[5],4.15 µM (active)
same,outcome,[7],inactive
same,outcome,[8],inactive
same,outcome,[9],inactive
same,outcome,[10],inactive
O=C1c2ccccc2C(=O)N1SC(Cl)(Cl)Cl,outcome,[12],inactive
same,outcome,[2],inactive
same,outcome,[14],inactive
same,outcome,[17],inactive
same,AC50,[5],19.3 µM (active)
same,outcome,[6],inactive
same,outcome,[7],inactive
same,outcome,[11],inactive
